Screens (PubChem BioAssay)
This is a sample that favours compounds with a hit; in the whole collection about 19% have one here.
SARS PLP yeast: qHTS of Yeast-based Assay for SARS-CoV PLP; Potency, µM (series often up to 32.9 µM), actives largely listed as activators; S. cerevisiae expressing SARS-CoV PLpro, growth rescue; AID 485353, 2010; 0.19% of 330,000 active; calls by dose curve; also: nearly all actives have a fitted effect of over 55% in size
Shiga toxin inh: A qHTS for Small Molecule Inhibitors of Shiga Toxin; inhibition, % at 38.7 µM; Vero cells, Shiga toxin protein synthesis inhibition reporter; 9.2% of 290,000 active; in the data active = inhibition mostly above about 28%, no sharp cut-off; inactive = mostly below about 43%
Cycloheximide cs: Cycloheximide Counterscreen for Small Molecule Inhibitors of Shiga Toxin | cell reporter, cycloheximide protein synthesis inhibition counterscreen | 12% of 300,000 active | AID 2314, 2010 | max response, %; in the data active = max response mostly above about 13%, no sharp cut-off; inactive = mostly below about 14%; also: read at 38.3 µM for the half of the compounds with a filed dose
Pf growth 48h: Primary qHTS for delayed death inhibitors of the malarial parasite plastid, 48 hour incubation; P. falciparum luciferase growth in erythrocytes, 48 h; Potency, µM (titrated, usually from 28.7 µM), actives largely listed as inhibitors; 5.9% of 310,000 active; AID 504832, 2011
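Cell-based growth assay: transgenic P. falciparum expressing firefly luciferase, cultured in red cells within RPMI 1640 containing 0.5% w/v Albumax, 24 mM bicarbonate and gentamycin. A drop in luciferase activity indicates inhibition.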
AMA1 RON2 block: qHTS for Inhibitors of AMA1-RON; Towards Development of Antimalarial Drug Lead: Primary Screen | Plasmodium falciparum AMA1 (3D7) - RON2 peptide interaction | AlphaScreen AMA1-biotinylated RON2 peptide binding | Potency, µM (doses to about 58.2 µM), actives largely listed as inhibitors | 0.2% of 360,000 active | AID 720542, 2013; also: nearly all actives have a fitted effect of over 45% in size
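AMA1 (3D7) with his tag at 25 nM final met compounds first, then biotinylated RON2 peptide at 25 nM; detection used donor plus acceptor beads, 10 µg/mL apiece, read by AlphaScreen after 30 min at room temperature.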
Pf growth 96h: Primary qHTS for delayed death inhibitors of the malarial parasite plastid, 96 hour incubation; P. falciparum luciferase reporter growth, 96 h; 6.9% of 320,000 active; Potency, µM (top dose mostly 28.7 µM), actives largely listed as inhibitors
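96 h incubation, 37 C, 5% CO2, of luciferase-reporter P. falciparum-infected RBCs (2% hematocrit, 0.05% parasitemia final) with test compounds; endpoint luminescence.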
Hits are given with their value; i = inactive; ? = inconclusive; nt = no result given; + = active, no number; [ ] = remark or other dose. Unless noted, calls follow the shape of the dose curve; as a rule, active = well fitted curve in the direction sought with a large enough effect; inconclusive = small, poorly fitted or top-dose-only effect, or another doubt; inactive = no such curve, though single readings can be large; an effect the other way counts as inactive or inconclusive.

SMILES	SARS PLP yeast	Shiga toxin inh	Cycloheximide cs	Pf growth 48h	AMA1 RON2 block	Pf growth 96h
O=C(N/N=C/c1cccc(F)c1)c1csc2c1CCCC2	i	95	55	i	i	i
C=CCSc1nnc2c(n1)OC(c1ccco1)Nc1ccccc1-2 (centres undefined)	i	+	40	i	i	i
Cc1nnc(N/N=C\c2ccc(-c3cccc(C(=O)O)c3)o2)n1N	i	i	i	i	i	i
CCCOc1ccc(/C(O)=C2/C(=O)C(=O)N(CCOC)C2c2cccnc2)cc1 (centres undefined)	i	i	i	1µM	nt	?
COc1cc2c(cc1OC)C(=Cc1ccc(N(C)C)cc1)C=C2	nt	nt	nt	nt	8.9µM	nt
CC(C(=O)NCc1ccccc1)N1CCN(c2ccc(F)cc2)CC1 (centres undefined)	i	i	i	i	i	i
COc1ccc(O)c(C2=Nc3ccccc3N=C(c3cccs3)C2)c1	i	i	16	i	i	i
CCn1c(C(=O)NC2CCC(C)CC2)cc2sccc21 (centres undefined)	i	73.4	37.6	i	i	i
COc1ccc(C(=O)N2CCN(c3ccccc3Cl)CC2)cc1S(=O)(=O)NC1CC1	i	nt	nt	?	i	?
CN1CCN(c2ccc([N+](=O)[O-])c(Sc3ccccn3)c2)CC1	i	i	i	?	i	0.29µM
O=C(Cc1ccc(Cl)cc1)NNC(=O)C(=O)NC1CCCCC1	i	nt	nt	nt	i	nt
Cc1ccc(S(=O)(=O)NCCc2nnc3ccc(N4CCOCC4)nn23)cc1	nt	nt	nt	nt	i	nt
CCn1c(SCC(=O)N/N=C/c2ccc(C)o2)nnc1-c1ccc(C(C)(C)C)cc1	i	i	i	i	i	?
CC1CCCCC1NC(=O)COC(=O)c1c2c(nc3ccccc13)/C(=C/c1ccco1)CC2 (centres undefined)	i	i	i	i	?	14.7µM
Cc1nnc(-c2cccc(Br)c2)c2cn(-c3ccc(Br)cc3)nc12	i	i	i	?	i	2.6µM
O=C(NCc1cccnc1)/C(=C/c1ccc(-c2ccc(Cl)cc2)o1)S(=O)(=O)c1ccccc1	i	i	i	6.57µM	i	3.29µM
COc1ccc(N=C2S/C(=C\c3ccc(OC(C)C(=O)O)c(OC)c3)C(=O)N2CCc2c[nH]c3ccccc23)cc1 (centres undefined)	i	i	i	?	i	1.7µM
Cc1cc(C)c(S(=O)(=O)N2CCOC2CNC(=O)C(=O)NCCN(C)C)c(C)c1 (centres undefined)	i	i	i	i	i	i
COCCN(CCOC)c1ncnc2c1cnn2-c1ccccc1	i	34	15	i	i	i
COc1ccccc1NC1CCCCC1NS(=O)(=O)c1ccccc1 (centres undefined)	i	i	i	i	i	?
Nc1nc(-c2c[nH]c3ccccc23)cs1	i	i	i	?	?	nt
COCCn1c(C)cc(C(=O)CSc2nnc3ccccn23)c1C	i	i	i	nt	i	i
O=C(NCCc1cccc(Cl)c1)c1ccc(OC2CCN(Cc3ccccn3)CC2)cc1	i	53	51	i	i	?
Nc1nonc1-n1nnc(C(=O)N/N=C/C=C/c2ccccc2)c1CSC1=NCCS1	i	43	17	?	i	?
Cc1ccc(S(=O)(=O)N(CC(=O)Nc2ccc(C(N)=O)cc2)C(=O)N2CCN(C)CC2)cc1	i	nt	nt	i	i	i
SMILES	SARS PLP yeast	Shiga toxin inh	Cycloheximide cs	Pf growth 48h	AMA1 RON2 block	Pf growth 96h
Cc1cc2oc(=O)c3c(c2cc1OC(=O)c1ccco1)CCCC3	i	i	i	i	i	i
CCCc1cc(C(=O)N2CCCC(C(=O)c3ccc(Cl)cc3)C2)n(C)n1 (centres undefined)	i	i	i	i	i	?
COc1ccc(CC(=O)n2[nH]c(=O)ccc2=O)cc1OC	i	41.0	i	i	i	i
COc1ccc(C(CC(=O)O)NC(=O)COc2cc(C)ccc2C)cc1OC (centres undefined)	i	i	i	i	i	i
C=CCNc1nc(N)c(C(=O)Nc2cc(C)on2)s1	i	38	19	i	i	nt
COc1cc(/C=C/C2=NNC(=O)CC2)cc(OC)c1OC	i	i	i	i[0.00184 µM]	i	i
Cn1nc(SCc2ccccc2)c(=O)[nH]c1=O	nt	nt	nt	nt	i	nt
COc1ccc(-c2csc(NC(=O)c3c(C)noc3C)n2)cc1	i	nt	nt	i	i	i
COCCn1c(C)cc(C(=O)CSc2nc3ccccc3s2)c1C	i	i	80.1	i	i	i
COc1cccc(CNCC(O)COc2ccc(C(=O)c3ccccc3)cc2)c1 (centres undefined)	i	i	i	i	i	i
Nc1c([N+](=O)[O-])cc(F)c(N2CCNCC2)c1Br	i	i	i	i	i	i
O=C(CSc1nc2ccccc2n1Cc1ccc(Cl)cc1)N/N=C/c1ccccc1C(=O)O	i	i	i	i	i	i
COc1ccc(-c2csc3nc[nH]c(=O)c23)cc1	i	i	i	i	i	i
COc1ccc(N(CC(=O)NC2CC2)S(=O)(=O)c2ccccc2)cc1	i	i	i	i	i	i
COC(=O)[C@@]1(Cc2ccc(OC)cc2)[C@H]2c3cc(C(=O)N4CCCC4)n(Cc4ccc(C)c(F)c4F)c3C[C@H]2CN1C(=O)c1ccccc1	nt	nt	nt	nt	i	nt
O=C(N/N=C/c1cc([N+](=O)[O-])ccc1O)NC12CC3CC(CC(C3)C1)C2	?	96	73	i	i	3.3µM
O=c1c2c3c(sc2ncn1/N=C/c1cccnc1)CCCC3	i	100.2	25.8	i	i	i
CCN(CC)CCN(C(=O)/C=C/c1cccs1)c1nc2ccc(Cl)cc2s1	i	i	i	?	i	?
O=c1c2c(nc3cc(-c4ccc(F)cc4)[nH]n13)CCCC2	i	73.9	39.4	i	i	i
Cc1ccc(S(=O)(=O)NN/C(=N/S(=O)(=O)c2ccccc2)c2ccccc2)cc1	i	i	i	i	i	i
O=C(Nc1ccc(NC(=S)NC(=O)c2ccco2)cc1)c1ccccc1	i	i	i	?	i	i
N#CC(C#N)=C(C#N)c1ccc(Nc2ccccc2)cc1	i	nt	i	i	i	12µM
COc1ccc(C(C#N)N2N=C(C)CC2c2ccccc2)cc1 (centres undefined)	i	i	i	nt	i	i
O=[N+]([O-])c1cc(Cl)cc(/C=N/Nc2nc3ccccc3s2)c1O	i	41	32	i	i	i
CC1CCCCN1C(=O)c1cc2c(=O)n3ccccc3nc2s1 (centres undefined)	i	52	i	i	i	?
N#CCCN(C(=O)COC(=O)/C=C/c1cccs1)c1ccccc1	i	nt	nt	nt	i	nt
CN(C)C(=O)COC(=O)c1ccccc1OCC(=O)Nc1ccc(SC(F)F)cc1	i	i	i	i	i	i
